Source: PubChem BioAssay
Shn3 3UTR inh: inhibitors of Schnurri-3 3'UTR reporter in osteoblasts; Clone20 osteoblast Shn3 3'UTR firefly luciferase, 24 h; inhibition, % at 12.5 µM; 360,000 compounds, 0.52% hits; AID 588674;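 active = mean inhibition of at least 75% with every replicate also reaching 75%; inconclusive = mean inhibition at least 75% but some replicate below; inactive = mean inhibition below 75%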
LMP1 NFkB inh: Epstein-Barr LMP1 NF-kappaB reporter inhibition. 350,000 compounds, 0.69% hits. LMP1-induced NF-kappaB luciferase reporter cells, luminescence. inhibition, % at 12.5 µM; in the data active = inhibition above about 41%; inconclusive = no clear call, values can overlap the other calls
LGR2 inh: Drosophila LGR2 receptor signaling inhibition. HEK293 LGR2, CRE-luciferase, bursicon-stimulated, 4 h. inhibition, % at 9.99 µM. 380,000 compounds, 0.35% hits;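 active = drop in luminescence signal, shown as inhibition above about 50% in the replicate tests, limit read from the data, passing the limit was not always enough; inconclusive = probably only some replicates passing the limit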;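 note: agonist challenge used bursicon conditioned medium at about half maximal strength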
EWS-Fli block: blocks EWS/Fli oncoprotein-driven transcription; AID 651661; 350,000 compounds, 0.67% hits; inhibition, % at 12.6 µM; A673 NR0B1-luciferase reporter, viability-normalised;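 active = mean inhibition of at least 50% after viability correction, with every replicate also passing that limit; inconclusive = mean reaches 50% but only one of two replicates passes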;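 note: firefly luciferase signal divided by Alamar Blue viability fluorescence both relative to DMSO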
MITF TRPM1 inh: MITF TRPM1 promoter inhibition in SK-MEL-5 cells. SK-MEL-5 TRPM1 promoter luciferase, 24 h. inhibition, % at 12.5 µM. 330,000 compounds, 0.83% hits;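 active = mean inhibition across replicates of 60% or more, whatever share of single replicates reaches that level; inconclusive = some that reach 60%, reason not given; inactive = mean inhibition across replicates below 60%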
PAX8 reporter: PAX8 transcriptional activity inhibition; RMG-I TPO-luciferase reporter, SteadyGlo, 24 h; inhibition, % at 12.6 µM; 360,000 compounds, 1.2% hits;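 active = mean replicate inhibition at least 60% with every replicate also reaching 60%; inconclusive = only one of the two criteria is met; inactive = mean below 60% and not all replicates reaching 60%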;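 note: luciferase light reporting Pax8 driven TPO promoter activity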
Numbers stand for hits; – = inactive; ? = inconclusive; · = no result given; ! = not active in a repeat. An excerpt weighted towards active compounds, which were near 2.2% of everything screened.

SMILES | Shn3 3UTR inh | LMP1 NFkB inh | LGR2 inh | EWS-Fli block | MITF TRPM1 inh | PAX8 reporter
COc1cc(OC)c(/C=C2\C(=O)Nc3ccccc32)c(OC)c1 | · | · | – | 56 | · | –
O=S(=O)(c1ccc(Cl)cc1)c1snnc1-c1ccccc1 | – | – | · | · | 83 | ·
O=C(CCl)Nc1cc(-c2ccccc2)nn1-c1ccccc1 | – | – | · | · | 67.0 | ·
CO[C@@H](CN(C)C(=O)c1ccccc1F)[C@H](C)CN([C@@H](C)CO)S(=O)(=O)c1ccc(Cl)cc1 | · | · | – | – | · | ·
Cc1ccc(S(=O)(=O)Nc2ccc3c(c2)C(=O)N([C@@H](C)CO)C[C@H](C)[C@@H](CN(C)C)OCCCC[C@@H](C)O3)cc1 | · | · | – | – | · | –
N#CC1=C(N)Oc2cc(N)ccc2C1c1cc(Br)cs1 (configuration not stated) | – | – | · | 58.4 | – | –
N=C1S/C(=C\c2ccccc2)C(=O)N1c1ccc(F)cc1 | – | 66.6 | – | – | – | –
C[C@@H]1CN([C@H](C)CO)C(=O)c2cc(NS(C)(=O)=O)ccc2O[C@@H]1CN(C)Cc1ccc(-c2ccccc2)cc1 | · | · | – | – | · | –
Cc1ccc(C(C[N+](=O)[O-])Sc2ccc(N)cc2)cc1 (configuration not stated) | · | – | · | ? | 68 | –
COc1ccc(C)c2sc(NC(=O)CCS(=O)(=O)c3ccccc3)nc12 | – | – | – | – | – | 78
Cc1nnc(SCc2cnc(-c3ccc(C(C)C)cc3)s2)n1C | – | 43.5 | · | · | – | ·
Cc1ccc(NC(=O)c2cc3ccccc3oc2=N)cc1 | – | 50 | 89 | 69 | – | –
CCC(=O)N(C)C[C@@H]1Oc2ncc(-c3ccccc3F)cc2C(=O)N([C@@H](C)CO)C[C@@H]1C | · | · | – | – | · | ·
COc1ccc(/C=N/NC(=O)Nc2cccc3nsnc23)cc1OC | – | – | · | – | – | 86.3
CCc1ccc(NC2=CC(=O)C(=O)c3ccccc32)cc1 | – | – | – | – | 104 | –
COc1cc(C2c3cc4c(cc3OC(N3CCCCC3)C2C)OCO4)cc(OC)c1O (configuration not stated) | – | – | – | – | – | –
O=C(N[C@@H]1CC[C@H](CCn2cc(C3(O)CCCC3)nn2)O[C@@H]1CO)C1CCOCC1 | · | · | – | – | · | –
Cc1cccc(NC(=O)CN2C(=O)N/C(=C/c3ccc(C)o3)C2=O)c1 | – | – | – | · | – | –
CCc1nnc(NC(=O)c2cccc(S(=O)(=O)N3CCN(C)CC3)c2)s1 | – | – | – | – | · | –
CCCc1nnc(SCc2ccc(OCC)cc2)n1N | – | 77 | · | · | – | ·
C[C@H](CO)N1C[C@H](C)[C@@H](CN(C)Cc2cccc(C(=O)O)c2)Oc2cc(C#CCC3CCCC3)ccc2S1(=O)=O | · | · | · | – | · | –
Cc1ccc(NC(=O)c2cc(N3C(=O)C=CC3=O)ccc2N2CCOCC2)cc1Cl | – | – | – | – | 78 | –
N=c1c(-c2nc3ccccc3[nH]2)cc(C(=O)c2ccco2)nn1-c1ccccc1 | – | – | – | – | – | –
CCOc1ccc(OCc2cccc(C(=O)N3CCOCC3)c2)cc1 | – | 84 | · | · | – | ·
Cc1ccccc1-n1nnnc1SCC(N)=O | – | – | – | · | – | ·
SMILES | Shn3 3UTR inh | LMP1 NFkB inh | LGR2 inh | EWS-Fli block | MITF TRPM1 inh | PAX8 reporter
CCCN(C)C[C@H]1OCCCC[C@H](C)Oc2ccc(NC(=O)Cc3ccccc3)cc2C(=O)N([C@H](C)CO)C[C@H]1C | · | · | – | – | · | –
Cc1noc(C)c1S(=O)(=O)Nc1ccc2c(c1)C(=O)N([C@@H](C)CO)C[C@@H](C)[C@H](CN(C)C(=O)Nc1ccccc1)OCCCC[C@@H](C)O2 | · | · | – | – | · | –
O=C(C[C@H]1CC[C@@H](NC(=O)Nc2ccc(C(F)(F)F)cc2)[C@@H](CO)O1)NCc1ccccn1 | · | · | – | – | · | –
CC1CCCN(c2ccc3nc4ccccc4c(=O)n3n2)C1 (configuration not stated) | – | – | 62 | – | – | –
COc1ccccc1CNS(=O)(=O)c1ccc(-c2cnc(C3CC3)o2)cc1 | – | 45.5 | – | 61.2 | – | –
Cc1nc2sc(C(N)=O)c(N)c2c2c1CCCC2 | – | 51.3 | – | – | – | –
Fc1ccc(NC(=S)NN=Cc2ccccc2Cl)cc1 | – | – | – | – | – | –
COc1ccccc1-c1nnc(NC(=O)CCS(=O)(=O)c2ccc(F)cc2)o1 | – | – | – | – | · | 73.6
Cc1cc(NC(=O)c2ccc(C)s2)n(-c2nc3ccccc3[nH]2)n1 | – | 67 | – | · | – | –
O=c1c(O)c(-c2ccc(O)c(O)c2)oc2cc(O)cc(O)c12 | – | 90 | · | – | – | –
COc1ccc(NC(=O)N(C)C[C@@H]2Oc3ccc(NC(=O)CCCCCC(=O)Nc4ccccc4N)cc3CC(=O)N([C@H](C)CO)C[C@H]2C)cc1 | · | · | – | – | · | –
O=C(C[C@@H]1C[C@@H]2c3cc(NS(=O)(=O)c4ccc(F)cc4)ccc3O[C@@H]2[C@@H](CO)O1)NCc1ccccc1 | · | · | – | – | · | –
COc1ccc(NC(=O)Nc2ccc3c(c2)C(=O)N([C@H](C)CO)C[C@@H](C)[C@H](CN(C)Cc2ccc(C(F)(F)F)cc2)OCCCC[C@@H](C)O3)cc1 | · | · | – | – | · | –
Cc1ccc(C(=O)Nc2nnc(SCC(=O)N3CCCc4ccccc43)s2)cc1 | – | 51.4 | · | – | – | –
